The source of these data is PubChem BioAssay AID624169 (The Scripps Research Institute Molecular Screening Center, 2012).

Hit rate of the full screen: of about 360,000 compounds, about 2,400 (0.67%) were called active. The sample as a whole holds a higher share of actives than the screen did. Unmarked numbers belong to inactive results.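 The calls were made as follows: active = activation above a run cutoff, the mean activation of all tested compounds plus 3 SD (cut at about 14% in these data); inactive = the rest.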

The target of the assay is 5-hydroxytryptamine receptor 2A (Mus musculus) (UniProt P35363). Briefly: activation of mouse 5-HT2A receptor – cell-based, luminescence, primary screen (AID 624169).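 Also: 0% = plate median of compound wells and 100% = 30 µM serotonin.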 The settings on record: CHO-K1 mHTR2A beta-arrestin complementation, at 7.6 µM, active compounds read high, percent of 30 µM serotonin response.
5-hydroxytryptamine receptor 2A (Mus musculus), sequence (P35363 whole entry, looked up): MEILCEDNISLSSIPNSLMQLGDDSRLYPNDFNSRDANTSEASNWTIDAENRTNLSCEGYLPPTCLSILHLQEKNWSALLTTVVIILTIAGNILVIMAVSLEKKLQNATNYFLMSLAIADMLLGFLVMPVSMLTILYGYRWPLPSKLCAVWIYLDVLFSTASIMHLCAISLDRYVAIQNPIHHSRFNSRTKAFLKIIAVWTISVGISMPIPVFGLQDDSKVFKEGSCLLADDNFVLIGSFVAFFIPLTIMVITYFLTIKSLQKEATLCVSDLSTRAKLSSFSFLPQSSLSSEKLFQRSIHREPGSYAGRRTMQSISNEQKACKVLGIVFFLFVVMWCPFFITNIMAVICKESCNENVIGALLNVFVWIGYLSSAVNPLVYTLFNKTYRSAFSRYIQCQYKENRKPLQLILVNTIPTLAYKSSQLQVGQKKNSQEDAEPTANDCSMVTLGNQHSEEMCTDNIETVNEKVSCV
For `CC(=O)OC(C(=O)NCCc1ccccc1)c1cccnc1` (stereo unspecified), the activation is 3.53%.

As for `O=C(c1ccncc1)N1CCN(S(=O)(=O)c2cc(C(F)(F)F)cc(C(F)(F)F)c2)CC1`, the activation is -5.52%.

As for `CC(C)NC(=O)CSc1nnc(COc2ccccc2Cl)o1`, the activation was 0.27%.

On to `CN1CCC(=O)N([C@H](CO)Cc2ccccc2)CC1`, for which the activation is -5.13%.

With `CN(c1ccc(O)cc1)c1nc(-c2cccnc2)cs1`, the activation is -2.76%.

Turning to `Cc1nnc(C)c2c(C)n(N)c(C)c12`, the activation was -1.02%.

`O=S(=O)(c1ccc(OCC(O)CN2CCN(c3ccccc3Cl)CC2)cc1)N1CCOCC1` (stereo unspecified): the activation was 22.4% (active).

Regarding `CCCCN(C(=O)c1ccc(C)o1)c1c(N)n(CCCC)c(=O)[nH]c1=O`, the activation was -12.3%.

In the case of `Cc1cccc(CN2CCN(C3CN(Cc4cn(Cc5cc(C)cc(C)c5)nn4)S(=O)(=O)C3)CC2)c1` (stereo unspecified), the activation is 19.3% (active).

Turning to `Fc1cccc(Cl)c1COc1ccc(-c2nnco2)cc1`, the activation is 0.11%.

Regarding `Cc1cc(NC(=O)CSCc2ccccc2C)no1`, the activation was -1.07%.

With `CC1(C)CC(=O)C=C(c2ccccc2CO)C1=O`, the activation is 3.89%.

Turning to `Nc1cc(C(=O)N2CCN(c3ccccc3Cl)CC2)ccc1N1CC2CC(C1)c1cccc(=O)n1C2` (stereo unspecified), the activation is 17.7% (active).

`COc1ccccc1CNC(=O)Cn1c(=O)oc2cc(Cl)ccc21`: the activation is -2.35%.

Turning to `CCCCN1C[C@H](c2ccc(Br)cc2)[C@@H](CC(=O)Nc2ccc(Br)cc2)C1=O`, the activation was 5.11%.

`Cc1ccccc1-n1nc(SCC(=O)O)sc1=S`: the activation was -1.31%.

Turning to `COc1ccccc1N1CC(C(=O)NCCN2C(=O)S/C(=C\c3cccnc3)C2=O)CC1=O` (stereo unspecified), the activation was -0.83%.

On to `CCn1nnc(NC(=O)c2c(OC)cccc2OC)n1`, for which the activation was -1.47%.

In the case of `CC(=O)c1ccc(OCCCC(=O)Nc2ccc(C)c(S(=O)(=O)N3CCOCC3)c2)cc1`, the activation is 4.29%.

As to `Cc1nn(C)cc1S(=O)(=O)N1CCN(c2ccc(F)cc2)CC1`, the activation is -4.86%.

With `CC(C)CN(C(=O)c1cccc(S(=O)(=O)N2CCCCC2)c1)C1CCS(=O)(=O)C1` (stereo unspecified), the activation was 3.09%.

Turning to `CC(=O)Oc1ccc2c(=O)oc(-c3ccc([N+](=O)[O-])cc3)nc2c1`, the activation was 6.81%.

Take `CCCCn1c(N)c(N(CCOC)C(=O)c2sc3ccccc3c2Cl)c(=O)[nH]c1=O`: the activation was -2.4%.

Regarding `CCN(CC(=O)Nc1ccccc1OC)C(=O)Cn1cnc2ccccc2c1=O`, the activation is 2.03%.

With `CC1(C)CCSC(/C=C/c2ccccc2)=N1`, the activation is -2.29%.

Regarding `CCCNS(=O)(=O)c1ccc(CCC(=O)N2CCCC2)cc1`, the activation is 0.26%.

Regarding `COc1ccc(/C=N/NC(=O)Cn2cc(C(F)(F)F)ccc2=O)cc1`, the activation is -1.47%.

As to `CCCCn1c(N)c(N(CC(C)C)C(=O)CN(C)S(=O)(=O)c2ccc(F)cc2)c(=O)[nH]c1=O`, the activation is 2.45%.

For the compound `C/C(=N\NC(=S)NC1CCCCC1)c1ccc(C)o1`, the activation is 21.6% (active).

`O=[N+]([O-])c1cccc(S(=O)(=O)N2CCCCCC2)c1`: the activation is -1.72%.

For `COc1ccc(C2/C(=C(/O)c3ccccc3)C(=O)C(=O)N2c2ncccn2)cc1OC` (stereo unspecified), the activation is -1.25%.

As to `COC(=O)CSc1nnc(-c2cccnc2)o1`, the activation is 1.04%.

For `Cc1ccc2nc(-c3ccncc3)cc(C(=O)Nc3ccncc3)c2c1`, the activation was 14.5% (active).

As for `COC(=O)Cn1nc(-c2ccccc2)c2cc(Cl)ccc21`, the activation is 18.3% (active).

Turning to `CCN(CCCNC(=O)CCn1c(=O)[nH]c2ccsc2c1=O)c1ccccc1`, the activation is 2.47%.

Consider `O=C(CNCc1cccs1)Nc1cc(S(=O)(=O)N2CCCC2)ccc1Cl`, for which the activation was 17.4% (active).

For `O=C1Cc2cc(S(=O)(=O)Nc3cccc(F)c3)ccc2N1`, the activation is -4.43%.

In the case of `CC(C)(C)C(=O)OCc1nc(-c2ccc(O)c(O)c2)cs1`, the activation was 14.9% (active).

Turning to `Cn1c(=NC(=O)c2ccco2)sc2cccc(F)c21`, the activation is 2.52%.

`COc1ccccc1Nc1nnc(SC(C)C(=O)NC2CC2)s1` (stereo unspecified): the activation is 14.8% (active).

Turning to `N#Cc1c(-c2ccc(F)cc2)cc(C2CC2)nc1SCC(=O)c1cccs1`, the activation is 4.09%.

As for `O=C(NCc1ccco1)c1cnn2c(C(F)(F)F)cc(-c3ccco3)nc12`, the activation is 0.02%.

`CCCCOCCCNC(=O)C[C@@H]1C[C@@]2(C(=O)OC)CCCCC=C2N(CCC2=CCCCC2)C1=O`: the activation was -1.53%.

With `CCCCNS(=O)(=O)c1ccc2nc(SCC(=O)Nc3cc(C)cc(C)c3)[nH]c2c1`, the activation was 12.2%.

`Fc1ccc2[nH]c3c(N4CCSCC4)ncnc3c2c1`: the activation was 16.4% (active).

As to `COCCCN(C(=O)CSCc1ccc(C)cc1)c1c(N)n(Cc2ccccc2)c(=O)[nH]c1=O`, the activation was 7.86%.

As for `CCCCN(C(=O)COc1ccc(NC(C)=O)cc1)C1CCS(=O)(=O)C1` (stereo unspecified), the activation is -2.25%.

Turning to `CC(C)CNC(=S)NNC(=O)c1ccccc1OC(F)F`, the activation is 1.02%.

For `CC(=O)c1cc(CN2CCC(n3nccc3NC(=O)c3ccccc3Cl)CC2)cs1`, the activation is 1.51%.

In the case of `COc1ccc(C)cc1NC(=O)CSc1nc(SC)ns1`, the activation is -0.61%.

For `Cc1cccc(CNC(=O)c2sc(=O)n(Cc3ccccc3C)c2C)c1`, the activation was -9.77%.

Consider `CC(=O)N1CCN(C(=O)c2cc(-c3ccc(Cl)s3)nc3ccccc23)CC1`, for which the activation was -0.1%.

With `CC(=O)Nc1ccc(OCC(O)CN2CCN(c3ccccc3Cl)CC2)cc1` (stereo unspecified), the activation was 2.24%.

Take `Cc1ccc(C(=O)Nc2ccccc2-c2ccccc2)cc1S(=O)(=O)Nc1ccccc1`: the activation was 5.68%.

In the case of `C[C@H](CO)N1C[C@H](C)[C@@H](CN(C)S(=O)(=O)c2ccc(F)cc2)Oc2c(NC(=O)Nc3ccccc3)cccc2C1=O`, the activation is 1.16%.

Turning to `COc1cc2sc(C)nc2cc1C`, the activation is -1.33%.

Take `CC(C)(C)NC(=O)NC(=O)CN1CCC(Cc2ccccc2)CC1`: the activation is 0.69%.

For `CC(=O)NCC(=O)N(C)C(C(=O)Nc1ccc2c(c1)OCCO2)c1ccccc1` (stereo unspecified), the activation was 1.2%.

As to `CCOC(=O)Cc1cc(=O)[nH]c(=O)[nH]1`, the activation was -0.86%.

Regarding `CCCCC1N2CC3([N+](=O)[O-])CN1CC([N+](=O)[O-])(C2)C3(C)C` (stereo unspecified), the activation is -2.15%.

Consider `Cc1c(Br)c([N+](=O)[O-])nn1CC(=O)Nc1sc2c(c1C(=O)OC(C)C)CCC(C)C2` (stereo unspecified), for which the activation is 2.43%.

Consider `O=C1CCC(C(=O)Nc2ccc(OC(F)F)cc2)N1` (stereo unspecified), for which the activation was 2.5%.

On to `COC(=O)[C@]12CCCCC=C1N(CCC1=CCCCC1)C(=O)[C@H](CC(=O)NCC1CCCCC1)C2`, for which the activation is 19.2% (active).

Turning to `CN1OC[C@@H]2CN[C@H](c3ccc(-c4ccccc4)cc3)C[C@@H]21`, the activation is -5.82%.

As for `COC(=O)c1ccccc1N=Nc1c(C)[nH][nH]c1=O`, the activation was -4.12%.

As to `CCCCNc1c(-c2cccc(Sc3ccc(OC)cc3)c2)nc2ccccn12`, the activation is 23.6% (active).

For `CCn1cc(C(=O)N2CC=C(c3ccccc3)CC2)c(=O)c2ccc(C)nc21`, the activation is -3.76%.

In the case of `O=C(COc1ccc2c(c1)CCC2)N1CCN(c2ccc(F)cc2)CC1`, the activation is -4.42%.

On to `CCCCCC(O)(CCN1CCCCC1)c1ccccc1` (stereo unspecified), for which the activation is -1.22%.

As to `Cc1ccc(S(=O)(=O)C2C(=O)NC3(C)CC2c2ccccc2O3)cc1` (stereo unspecified), the activation was -3.98%.

For the compound `COc1ccccc1-c1nn(Cc2ccccc2)cc1C(=O)N1CCN(c2ncccn2)CC1`, the activation was 11.3%.

On to `CCCCC(CC)CNC(=O)CCCCn1c(=O)[nH]c2ccsc2c1=O` (stereo unspecified), for which the activation was 15.6% (active).

With `O=C(Nc1ccc(Cl)cc1)c1csc([C@H]2C[C@H](O)[C@@H](CO)O2)n1`, the activation was 4.98%.

Consider `CCCC1CCC(=NNC(=S)NCCc2ccccc2)CC1` (stereo unspecified), for which the activation is 0.18%.

Turning to `Cc1ccccc1NC(=O)C1CCN(C(=O)NC2CCCCC2)CC1`, the activation is -2.36%.

Regarding `COc1ccc(N2CC(C(=O)NCCN3C(=O)S/C(=C\c4cccnc4)C3=O)CC2=O)c(OC)c1` (stereo unspecified), the activation was 18.4% (active).

As for `OC(COCCC12CC3CC(CC(C3)C1)C2)CN1CCCCC1` (stereo unspecified), the activation was -6.43%.

As to `CCCN(CCc1ccccc1)C1CCc2c(O)cccc2C1` (stereo unspecified), the activation was 50.6% (active).

`C=CCNC(=O)C12CC3CC(C1)CC(C(=O)NCC=C)(C3)C2`: the activation was -0.48%.

As to `CCOCCCN1C(=O)C2C(C(=O)Nc3ccc(OCC)cc3)C3C=CC2(O3)C1C(=O)NC1CCCCC1` (stereo unspecified), the activation is 6.26%.

For the compound `COC(=O)COc1ccc(C2NC(=O)NC(C)=C2C(=O)NCc2ccccc2)cc1OC` (stereo unspecified), the activation is -4.71%.

Consider `O=C(CN1CCOCC1)N1CCCc2c1c(=O)oc1ccc(OCc3ccccc3)cc21`, for which the activation is -4.24%.

For `C=CCn1c(=NC(=O)c2cccs2)sc2cc(NC(C)=O)ccc21`, the activation was 23.5% (active).

Turning to `CCCCn1nc(C(=O)Nc2cccc(C(=O)NC3CC3)c2)c2ccccc2c1=O`, the activation is 2.3%.

As for `COC(=O)c1ccc(S(=O)(=O)NCc2ccccc2)n1C`, the activation was -2.3%.

With `O=C(c1ccco1)N1CCN(Cc2cccc(C(F)(F)F)c2)CC1`, the activation was 11.3%.
